Reference: PubChem BioAssay AID463173 (ICCB-Longwood Screening Facility, Harvard Medical School, 2010)
About 1,700 (3.3%) of roughly 52,000 compounds were called active. Rule as the data show it: active = survival mostly below about 52% (no sharp cut-off); inactive = mostly above about 56%. The full list was thinned out, with actives kept by preference.

System: Wild type
Assay: growth inhibition of S. aureus wild type versus tarO mutant, primary screen, teichoic acid synthesis inhibitors, RN4220, OD600 (AID 463173)
Conditions: S. aureus RN4220 wild type/DeltatarO growth, OD600, 18 h, stronger effect = lower value, screened at 18.75 µg/mL (by protocol)

SMILES	survival
Cc1ccc(CCNC(=O)c2ccc3c(c2)c(C)c(C)n3Cc2ccccc2)cc1	125% (inactive)
CCn1c(C(=O)NCc2ccccc2)cc2sc(Cl)cc21	2% (active)
Cc1c(-c2nsc(NC(=O)c3cccc(Cl)c3)n2)nnn1-c1ccccc1C(F)(F)F	-6% (active)
Cc1ccc(NS(=O)(=O)c2ccc3nc(-c4ccccc4)[nH]c3c2)cc1Cl	1% (active)
CCOC(=O)c1cnc2c(C)cc(C)cc2c1Nc1ccc(N2CCOCC2)cc1	15% (inactive)
COCCn1c(SCC(=O)Nc2sc(C)c(C)c2C#N)nnc1C(C)C	103% (inactive)
Cc1ccn2c(Nc3ccccc3C)c(-c3ccncc3)nc2c1	80% (inactive)
CCOC(=O)CC(NC(=O)Cn1nnc(-c2ccc(C(F)(F)F)cc2)n1)c1ccc(C)cc1 (stereo not given)	87% (inactive)
CC1Cc2ccccc2N1C(=O)c1nc2ccccc2s1 (stereo not given)	113% (inactive)
COc1ccccc1CNc1nc2ccccc2c2nc(-c3cccc(C)c3)nn12	9% (active)
CCC(Oc1ccccc1F)C(=O)Nc1cc(-c2ccccc2)no1 (stereo not given)	66% (inactive)
CCOC(=O)c1ccccc1NC(=O)CSc1nc2cn(CC)nc2c(=O)n1Cc1ccc(Cl)cc1	67% (inactive)
CCc1ccc(CNC(=O)C2COc3ccccc3C2)cc1 (stereo not given)	88% (inactive)
CC1=C(C(=O)Nc2cccc(Cl)c2C)C2(CCCCCC2)OC1=O	-2% (active)
Clc1cccc(N2CCN(c3ncnc4c3nc3n4CCCC3)CC2)c1	117% (inactive)
COc1ccc(CNc2nc(-c3ccccc3)nn2S(=O)(=O)c2ccccc2)cc1	4% (active)
Cc1ccc(-n2ncc3c(Nc4ccc5c(c4)OCCO5)ncnc32)cc1C	100% (inactive)
O=C(CSc1nnnn1Cc1ccccc1)Nc1ccccc1	114% (inactive)
CCN(CC)C(=O)c1sc2c(c1C)c(=O)n(-c1ccc(Cl)c(Cl)c1)c(=O)n2Cc1cc(=O)n2ccccc2n1	118% (inactive)
Cc1cc(C)cc(-n2c(SCC(=O)N3CCC(C)CC3)nc3c([nH]c4ccccc43)c2=O)c1	-1% (active)

SMILES	survival
Cc1cc(F)ccc1S(=O)(=O)Nc1ccc2oc3c(c2c1)CC(C)CC3 (stereo not given)	-6% (active)
COc1ccc(Nc2c3c(nc4ccccc24)CCC3)cc1Cl	72% (inactive)
O=C(Nc1nnc(C2CCCC2)s1)C1CC1	105% (inactive)
Cc1ccc(OCCn2cc(C(=O)C3CCCCC3)c3ccccc32)cc1	1% (active)
COc1cc(NC(=O)c2nc3ccccc3nc2N2CCCCC2)cc(OC)c1OC	82% (inactive)
Cc1ccc(C(=O)NCC(c2ccc3c(c2)OCO3)N2CCN(c3ccc(F)cc3)CC2)cc1 (stereo not given)	68% (inactive)
COc1cc(CNCCSc2nnnn2C)cc(Cl)c1OCc1ccccc1	59% (inactive)
COc1cccc(C2CC(=O)Nc3c2c(=O)n(C)c2nc4ccccc4n32)c1OC (stereo not given)	67% (inactive)
CCOC(=O)N1CCN(Cc2nc3cc(NC(=O)c4ccc(F)cc4)ccc3n2C(C)C)CC1	86% (inactive)
CCOc1ccc(CC(=O)NCCc2sc3nc(-c4ccc(F)cc4)nn3c2C)cc1	71% (inactive)
COc1cc(OC)c(NC(=O)c2cnn(-c3cccc(Cl)c3C)c2C2CCN(C(=O)OC(C)(C)C)CC2)cc1Cl	53% (inactive)
Cc1cccc(NC(=O)CSc2nc3c([nH]c4ccccc43)c(=O)n2-c2ccc(F)cc2)c1C	22% (inactive)
CCOC(=O)c1ccc(N2C(=O)c3n[nH]c(-c4ccco4)c3C2c2ccc(O)cc2)cc1 (stereo not given)	67% (inactive)
O=C(C1CCC(Cn2c(=O)c3sccc3n(Cc3ccccc3)c2=O)CC1)N1CCOCC1 (stereo not given)	95% (inactive)
O=C(CCC1N=C2c3ccccc3N=C(SCc3ccccc3Cl)N2C1=O)N1CCN(c2ccccc2)CC1 (stereo not given)	65% (inactive)
Cn1c(=O)n(-c2cccc(Cl)c2)c(=O)c2sc3ccccc3c21	71% (inactive)
COc1ccc2sc(N(Cc3cccnc3)C(=O)c3ccco3)nc2c1	-4% (active)
Cc1n[nH]c(C)c1N1C(=O)c2cccc3c(N4CCCCC4)ccc(c23)C1=O	116% (inactive)
COc1ccc(-c2cc(C(=O)Nc3cccnc3Cl)no2)cc1OC	140% (inactive)
Cc1oc(-c2ccc(Cl)cc2)nc1Cn1c(=O)cc(C)c2c(C)nn(-c3ccccc3)c21	83% (inactive)

SMILES	survival
CCOC(=O)c1cnc2c(C)cc(Cl)cc2c1NCCc1ccc(OC)c(OC)c1	48% (inactive)
Cc1ccc(NC(=O)CN2C(=O)C3(SCC(=O)N3c3ccc(F)c(F)c3)c3ccccc32)c(C)c1 (stereo not given)	69% (inactive)
O=S(=O)(NCc1nc2cccnc2n1Cc1ccccc1Cl)c1ccc(F)c(Cl)c1	76% (inactive)
CCOC(=O)c1cnc2c(C)c(C)ccc2c1NCCCCCO	110% (inactive)
COc1ccc(C(CNC(=O)c2oc3cc(C)c(C)cc3c2C)N2CCCCC2)cc1 (stereo not given)	102% (inactive)
Cc1[nH]c2ccc(Cl)cc2c(=O)c1CN1CCN(C)CC1	109% (inactive)
Cc1nc(SCC(N)=O)c2c3c(sc2n1)CCCC3	90% (inactive)
CC1(C)C(=O)NC(=O)N1CN1C(=O)NC(=O)C1(C)C	111% (inactive)
Cc1ccc2nc(Cl)c3cc(C(=O)NC4CCC(C)CC4)sc3c2c1 (stereo not given)	72% (inactive)
CCOc1ccc(NC(=O)c2ccc(-c3cccc(Cl)c3C)o2)cc1	66% (inactive)
COc1ccc2c(c1)c1c(c(=O)n(Cc3ccccc3)c(=O)n1CC(=O)Nc1c(C)cccc1C)n2C	81% (inactive)
Cc1ccc(Sc2c(C)nn(-c3ccccc3)c2OC(=O)C(C)(C)C)cc1	-6% (active)
Cc1cc2ccccc2n1-c1ccc(C(=O)N2CCC(C(=O)NCc3ccc(Cl)cc3)CC2)s1	63% (inactive)
Cc1ccc2c(c1)sc1nc(=O)n(-c3ccc(Cl)c(Cl)c3)c(=O)n12	-4% (active)
CC(C)N(C(=O)Cn1cc(SCC(=O)Nc2ccccc2C(F)(F)F)c2ccccc21)C(C)C	105% (inactive)
CCc1c(C)nc2cc(-c3ccccc3)[nH]n2c1=O	106% (inactive)
COc1ccc(N2CCN(c3oc(/C=C/c4ccc(F)cc4)nc3C#N)CC2)cc1	84% (inactive)
Cc1ccc(C(=O)c2sc(Nc3ccc(F)cc3)c(C#N)c2N)cc1	108% (inactive)
CC1CC(C)N(C(=O)c2cc(-c3ccccc3)on2)C(C)C1 (stereo not given)	129% (inactive)
Cc1cccc(OCC(=O)N(Cc2cccc(Cl)c2)Cc2ccco2)c1C	85% (inactive)
